Positions count from the first letter of the chain named.

Common to all, as to assay: PBM; 200 nM protein, PBS
Conditions in all cases: dsDNA, one strand shown

The target in assay [1] is T1, VENTX (Homo sapiens, UniProt O95231 78-163, R121Q).
T1 sequence: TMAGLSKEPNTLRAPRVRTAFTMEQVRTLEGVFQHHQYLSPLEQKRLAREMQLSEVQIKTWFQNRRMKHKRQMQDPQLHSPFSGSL

In assay [2] the target is T2, VENTX (Homo sapiens, UniProt O95231 78-163).
T2 sequence: T1 sequence with Q44R

In assay [3] the target is T3, VENTX (Homo sapiens, UniProt O95231 78-163, Y115F).
T3 sequence: T1 sequence with Y38F, Q44R

In assay [4] the target is ALX1 (Homo sapiens, UniProt Q15699 118-204, L144V).
Chain of ALX1 (Homo sapiens, UniProt Q15699 118-204, L144V) (Q15699 118-204 L144V): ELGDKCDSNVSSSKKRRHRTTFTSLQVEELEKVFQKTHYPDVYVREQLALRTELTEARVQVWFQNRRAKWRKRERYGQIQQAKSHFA
The target in assay [5] is ALX1 (Homo sapiens, UniProt Q15699 118-204, L144R).
Chain of ALX1 (Homo sapiens, UniProt Q15699 118-204, L144R) (Q15699 118-204 L144R): as the sequence (Q15699 118-204 L144V) above, with V27R counted along it
The target in assay [6] is ALX1 (Homo sapiens, UniProt Q15699 118-204).
Chain of ALX1 (Homo sapiens, UniProt Q15699 118-204) (Q15699 118-204): as the sequence (Q15699 118-204 L144V) above, with V27L counted along it
Assay [7] deals with HOXD13 (Homo sapiens, UniProt P35453 263-343).
Chain of HOXD13 (Homo sapiens, UniProt P35453 263-343) (P35453 263-343): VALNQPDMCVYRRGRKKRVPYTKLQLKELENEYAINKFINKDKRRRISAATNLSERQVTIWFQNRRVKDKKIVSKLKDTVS
In assay [8] the target is HOXD13 (Homo sapiens, UniProt P35453 263-343, T313A).
Chain of HOXD13 (Homo sapiens, UniProt P35453 263-343, T313A) (P35453 263-343 T313A): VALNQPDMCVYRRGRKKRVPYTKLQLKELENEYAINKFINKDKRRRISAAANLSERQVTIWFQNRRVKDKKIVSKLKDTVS
The target of assay [9] is ALX3 (Homo sapiens, UniProt O95076 139-225, N203Q).
Chain of ALX3 (Homo sapiens, UniProt O95076 139-225, N203Q) (O95076 139-225 N203Q): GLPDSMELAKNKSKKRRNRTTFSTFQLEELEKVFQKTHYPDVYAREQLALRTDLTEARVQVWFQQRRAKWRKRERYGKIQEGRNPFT
Assay [10] deals with ALX3 (Homo sapiens, UniProt O95076 139-225).
Chain of ALX3 (Homo sapiens, UniProt O95076 139-225) (O95076 139-225): as the sequence (O95076 139-225 N203Q) above, with Q65N counted along it
For assay [11], the target named is VAX1 (Homo sapiens, UniProt Q5SQQ9 86-172).
Chain of VAX1 (Homo sapiens, UniProt Q5SQQ9 86-172) (Q5SQQ9 86-172): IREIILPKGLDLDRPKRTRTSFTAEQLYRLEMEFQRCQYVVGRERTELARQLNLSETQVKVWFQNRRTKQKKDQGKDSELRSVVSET
Assay [12] addresses ALX3 (Homo sapiens, UniProt O95076 139-225, L168Q).
For assay [13], the target named is ALX3 (Homo sapiens, UniProt O95076 139-225, L168V).
Chain of ALX3 (Homo sapiens, UniProt O95076 139-225, L168V) (O95076 139-225 L168V): as the sequence (O95076 139-225 N203Q) above, with L30V, Q65N counted along it
Assay [14] deals with VAX1 (Homo sapiens, UniProt Q5SQQ9 86-172, T142I).
Chain of VAX1 (Homo sapiens, UniProt Q5SQQ9 86-172, T142I) (Q5SQQ9 86-172 T142I): as the sequence (Q5SQQ9 86-172) above, with T57I counted along it
Assay [15] has as its target ALX3 (Homo sapiens, UniProt O95076 139-225, N203S).
For assay [16], the target named is VAX1 (Homo sapiens, UniProt Q5SQQ9 86-172, K157R).
Chain of VAX1 (Homo sapiens, UniProt Q5SQQ9 86-172, K157R) (Q5SQQ9 86-172 K157R): as the sequence (Q5SQQ9 86-172) above, with K72R counted along it
Assay [17] concerns the target HOXB6 (Homo sapiens, UniProt P17509 132-218, K202E).
Assay [18] concerns the target HOXB6 (Homo sapiens, UniProt P17509 132-218).

Chain of ALX3 (Homo sapiens, UniProt O95076 139-225, N203S) (O95076 139-225 N203S): as the sequence (O95076 139-225 N203Q) above, with Q65S counted along it
Chain of ALX3 (Homo sapiens, UniProt O95076 139-225, L168Q) (O95076 139-225 L168Q): as the sequence (O95076 139-225 N203Q) above, with L30Q, Q65N counted along it
Chain of HOXB6 (Homo sapiens, UniProt P17509 132-218, K202E) (P17509 132-218 K202E): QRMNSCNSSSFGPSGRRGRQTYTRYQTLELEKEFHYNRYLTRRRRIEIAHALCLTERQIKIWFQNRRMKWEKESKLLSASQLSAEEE
Chain of HOXB6 (Homo sapiens, UniProt P17509 132-218) (P17509 132-218): as the sequence (P17509 132-218 K202E) above, with E71K counted along it

As for CGTCCTCC, the binding signal is 8.1 upbm affinity estimate (log intensity, higher = more binding, comparable within an allelic series) with VENTX [1]; 8.19 upbm affinity estimate (log intensity, higher = more binding, comparable within an allelic series) with VENTX [2]; 8.16 upbm affinity estimate (log intensity, higher = more binding, comparable within an allelic series) with VENTX [3]; 6.55 upbm affinity estimate (log intensity, higher = more binding, comparable within an allelic series) in the assay with ALX1 [4]; 6.64 upbm affinity estimate (log intensity, higher = more binding, comparable within an allelic series) with ALX1 [5]; 6.6 upbm affinity estimate (log intensity, higher = more binding, comparable within an allelic series) in the assay with ALX1 [6].

Turning to ACTTATAA, the binding signal is 9.95 upbm affinity estimate (log intensity, higher = more binding, comparable within an allelic series) in the assay with VENTX [1]; 10.5 upbm affinity estimate (log intensity, higher = more binding, comparable within an allelic series) in the assay with VENTX [2]; 10 upbm affinity estimate (log intensity, higher = more binding, comparable within an allelic series) in the assay with VENTX [3]; 11.3 upbm affinity estimate (log intensity, higher = more binding, comparable within an allelic series) with HOXD13 [7]; 11 upbm affinity estimate (log intensity, higher = more binding, comparable within an allelic series) in the assay with HOXD13 [8].

Turning to GCCCCGGC, the binding signal with VENTX [1] was 8.07 upbm affinity estimate (log intensity, higher = more binding, comparable within an allelic series); with VENTX [2] it was 7.98 upbm affinity estimate (log intensity, higher = more binding, comparable within an allelic series); with VENTX [3], 7.96 upbm affinity estimate (log intensity, higher = more binding, comparable within an allelic series); with ALX1 [4] it was 6.69 upbm affinity estimate (log intensity, higher = more binding, comparable within an allelic series); in the assay with ALX1 [5], 6.67 upbm affinity estimate (log intensity, higher = more binding, comparable within an allelic series); with ALX1 [6] it was 6.32 upbm affinity estimate (log intensity, higher = more binding, comparable within an allelic series).

Turning to CGGCGTGC, the binding signal was 8.01 upbm affinity estimate (log intensity, higher = more binding, comparable within an allelic series) with VENTX [1]; 7.84 upbm affinity estimate (log intensity, higher = more binding, comparable within an allelic series) with VENTX [2]; 8.12 upbm affinity estimate (log intensity, higher = more binding, comparable within an allelic series) in the assay with VENTX [3]; 7.7 upbm affinity estimate (log intensity, higher = more binding, comparable within an allelic series) with ALX3 [9]; 7.74 upbm affinity estimate (log intensity, higher = more binding, comparable within an allelic series) with ALX3 [10]; 7.08 upbm affinity estimate (log intensity, higher = more binding, comparable within an allelic series) with VAX1 [11]. Further, the binding signal with ALX3 [12] is 7.73 upbm affinity estimate (log intensity, higher = more binding, comparable within an allelic series); with ALX3 [13], 7.75 upbm affinity estimate (log intensity, higher = more binding, comparable within an allelic series); with VAX1 [14], 7.28 upbm affinity estimate (log intensity, higher = more binding, comparable within an allelic series); in the assay with ALX3 [15], 7.71 upbm affinity estimate (log intensity, higher = more binding, comparable within an allelic series); with VAX1 [16], 7.16 upbm affinity estimate (log intensity, higher = more binding, comparable within an allelic series).

As for CTAATCGA, the binding signal was 11.6 upbm affinity estimate (log intensity, higher = more binding, comparable within an allelic series) in the assay with VENTX [1]; 12.5 upbm affinity estimate (log intensity, higher = more binding, comparable within an allelic series) in the assay with VENTX [2]; 11.1 upbm affinity estimate (log intensity, higher = more binding, comparable within an allelic series) in the assay with VENTX [3].

Take CCTGCTGC: the binding signal in the assay with VENTX [1] is 8.37 upbm affinity estimate (log intensity, higher = more binding, comparable within an allelic series); with VENTX [2] it was 8.45 upbm affinity estimate (log intensity, higher = more binding, comparable within an allelic series); in the assay with VENTX [3], 8.42 upbm affinity estimate (log intensity, higher = more binding, comparable within an allelic series); with HOXB6 [17], 9.18 upbm affinity estimate (log intensity, higher = more binding, comparable within an allelic series); with HOXB6 [18], 9.23 upbm affinity estimate (log intensity, higher = more binding, comparable within an allelic series).

As to AGCGTGCC, the binding signal is 8.06 upbm affinity estimate (log intensity, higher = more binding, comparable within an allelic series) in the assay with VENTX [1]; 7.96 upbm affinity estimate (log intensity, higher = more binding, comparable within an allelic series) in the assay with VENTX [2]; 8.06 upbm affinity estimate (log intensity, higher = more binding, comparable within an allelic series) in the assay with VENTX [3]; 7.73 upbm affinity estimate (log intensity, higher = more binding, comparable within an allelic series) with ALX3 [9]; 7.88 upbm affinity estimate (log intensity, higher = more binding, comparable within an allelic series) with ALX3 [10]; 7.14 upbm affinity estimate (log intensity, higher = more binding, comparable within an allelic series) in the assay with VAX1 [11]. In addition, the binding signal was 7.81 upbm affinity estimate (log intensity, higher = more binding, comparable within an allelic series) with ALX3 [12]; 7.81 upbm affinity estimate (log intensity, higher = more binding, comparable within an allelic series) with ALX3 [13]; 7.18 upbm affinity estimate (log intensity, higher = more binding, comparable within an allelic series) with VAX1 [14]; 7.76 upbm affinity estimate (log intensity, higher = more binding, comparable within an allelic series) with ALX3 [15]; 7.13 upbm affinity estimate (log intensity, higher = more binding, comparable within an allelic series) with VAX1 [16].

Values taken from publication PMC11006913.
